{
  "source": "paper PMC4336329",
  "about": "(PLoS ONE, 2015)",
  "note": "In all, about 310,000 compounds went through this assay and about 14,000 (4.5%) showed an effect of 50% or more. Effects have a minus sign here. The entries come from a sample that favours strong results as a whole.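 Also: peak tail current of the secondary pulse compared with the same well before compound.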",
  "data": [
    {"biological_target": "human ether-à-go-go-related gene (hERG) potassium channel (human, UniProt Q12809)", "sequence (Q12809 whole entry, looked up)": "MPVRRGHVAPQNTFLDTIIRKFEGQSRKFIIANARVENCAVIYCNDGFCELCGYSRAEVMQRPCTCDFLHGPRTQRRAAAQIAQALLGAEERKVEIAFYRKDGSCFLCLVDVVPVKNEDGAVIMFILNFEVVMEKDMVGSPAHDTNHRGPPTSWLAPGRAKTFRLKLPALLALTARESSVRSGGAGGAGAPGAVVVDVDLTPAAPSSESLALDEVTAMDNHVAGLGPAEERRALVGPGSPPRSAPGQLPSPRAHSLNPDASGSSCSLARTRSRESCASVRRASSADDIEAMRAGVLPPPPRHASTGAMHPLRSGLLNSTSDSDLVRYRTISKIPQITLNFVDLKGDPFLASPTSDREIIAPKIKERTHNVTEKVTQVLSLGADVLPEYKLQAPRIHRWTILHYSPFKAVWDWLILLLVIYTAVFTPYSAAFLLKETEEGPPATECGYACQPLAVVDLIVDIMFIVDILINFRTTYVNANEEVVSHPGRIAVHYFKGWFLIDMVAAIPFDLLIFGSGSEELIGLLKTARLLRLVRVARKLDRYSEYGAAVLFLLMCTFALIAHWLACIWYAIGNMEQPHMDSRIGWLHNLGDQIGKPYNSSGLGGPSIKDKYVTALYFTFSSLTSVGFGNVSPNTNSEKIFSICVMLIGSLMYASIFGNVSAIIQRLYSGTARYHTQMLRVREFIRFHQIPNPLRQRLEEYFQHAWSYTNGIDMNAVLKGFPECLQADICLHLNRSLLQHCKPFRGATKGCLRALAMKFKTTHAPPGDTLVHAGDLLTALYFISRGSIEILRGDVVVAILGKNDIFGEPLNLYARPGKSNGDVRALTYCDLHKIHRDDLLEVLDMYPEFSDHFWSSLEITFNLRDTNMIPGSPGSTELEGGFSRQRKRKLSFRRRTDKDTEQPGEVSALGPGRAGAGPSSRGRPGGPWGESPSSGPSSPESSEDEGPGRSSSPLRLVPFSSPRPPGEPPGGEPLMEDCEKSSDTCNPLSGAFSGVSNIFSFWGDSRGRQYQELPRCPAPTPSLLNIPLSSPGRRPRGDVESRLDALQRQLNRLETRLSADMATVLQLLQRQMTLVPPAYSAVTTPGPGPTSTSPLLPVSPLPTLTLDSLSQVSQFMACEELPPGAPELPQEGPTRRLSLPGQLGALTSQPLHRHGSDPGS", "test": "primary screen, population patch clamp on CHO cells stably expressing hERG; higher = less effect of the substance", "units": {"hERG current change (%, negative = inhibition) at 10uM": "%"}, "values": [
      {"smiles": "COc1ccc(C2C(C(=O)O)CCC(=O)N2c2ccc(C)cc2)cc1OC", "note": "(centres unmarked)", "hERG current change (%, negative = inhibition) at 10uM": -10.6},
      {"smiles": "Cc1ccc(CN2CCN(Cc3ccc4cccc(F)c4n3)CC2CCO)cc1", "note": "(centres unmarked)", "hERG current change (%, negative = inhibition) at 10uM": -68.6},
      {"smiles": "CCN(CC)P(=O)(c1ccccc1)c1c(C)nc2ccccn12", "note": "(centres unmarked)", "hERG current change (%, negative = inhibition) at 10uM": -3.24},
      {"smiles": "O=C(Nc1cccc(Oc2ccc3c(c2)C(=O)NC3=O)c1)c1ccco1", "hERG current change (%, negative = inhibition) at 10uM": -21.8},
      {"smiles": "O=C(NC1CCCCC1)C1CCCN(S(=O)(=O)c2cccs2)C1", "note": "(centres unmarked)", "hERG current change (%, negative = inhibition) at 10uM": 11.3},
      {"smiles": "Cc1ccc(C(=O)Oc2cccc(NC(=O)c3ccccc3)c2)cc1C", "hERG current change (%, negative = inhibition) at 10uM": 19.2},
      {"smiles": "CN1CCN(CC2(O)CCN(S(=O)(=O)c3ccc(Cl)cc3)CC2)CC1", "hERG current change (%, negative = inhibition) at 10uM": -36},
      {"smiles": "Clc1ccc(SCCCCN2CCNCC2)cc1.O=C(O)C(=O)O", "hERG current change (%, negative = inhibition) at 10uM": -48.7},
      {"smiles": "CCOC(=O)[C@H]1[C@H]2COc3cc(OC)ccc3[C@@H]2N2C(=O)c3cc(OC)c(OC)cc3NC(=O)[C@@]12C", "hERG current change (%, negative = inhibition) at 10uM": -2.44},
      {"smiles": "Cc1nn(CC(=O)Nc2cc(S(=O)(=O)N(C)C)ccc2Cl)c(C)c1[N+](=O)[O-]", "hERG current change (%, negative = inhibition) at 10uM": -20.9},
      {"smiles": "O=C(c1ccc(-c2ccccc2Cl)o1)N1CCN(S(=O)(=O)c2cccs2)CC1", "hERG current change (%, negative = inhibition) at 10uM": 15.9},
      {"smiles": "COc1ccc2occ(C(=O)c3ccccc3)c2c1", "hERG current change (%, negative = inhibition) at 10uM": -15.3},
      {"smiles": "O=C(C1CCCN(c2ncnc3c2nc2n3CCCCC2)C1)N1CCCCC1", "note": "(centres unmarked)", "hERG current change (%, negative = inhibition) at 10uM": -18.2},
      {"smiles": "COc1ccc(CNC(c2ccccc2)c2ccc(Cl)cc2)cc1", "note": "(centres unmarked)", "hERG current change (%, negative = inhibition) at 10uM": 6.38},
      {"smiles": "CCN(CC)CCNC(=O)NC(=O)c1ccc(Cl)cc1", "hERG current change (%, negative = inhibition) at 10uM": -63},
      {"smiles": "COc1ccc2c(c1)C=C(CN1CCN(Cc3ccccc3C)C(CCO)C1)CO2", "note": "(centres unmarked)", "hERG current change (%, negative = inhibition) at 10uM": -25.6},
      {"smiles": "COc1cc(C)ccc1OCCOc1c(C)cccc1Cl", "hERG current change (%, negative = inhibition) at 10uM": 2.01},
      {"smiles": "O=C(c1ccc([N+](=O)[O-])cc1)N1CCSC1c1ccc(Cl)cc1", "note": "(centres unmarked)", "hERG current change (%, negative = inhibition) at 10uM": -76.9},
      {"smiles": "Cc1cccc2cc(C(c3nnnn3Cc3ccccc3)N3CCN(c4ccccc4)CC3)c(=O)[nH]c12", "note": "(centres unmarked)", "hERG current change (%, negative = inhibition) at 10uM": -29.1},
      {"smiles": "O=C(NC1CCCCC1)c1ccc(OC2CCN(Cc3ccccn3)CC2)cc1", "hERG current change (%, negative = inhibition) at 10uM": -16},
      {"smiles": "CCN(CC)S(=O)(=O)c1cc(-c2nnc(-c3ccc(Br)cc3)o2)ccc1Br", "hERG current change (%, negative = inhibition) at 10uM": 12.7},
      {"smiles": "COc1ccccc1C(=O)Nc1ccnn1C1CCN(CCCc2ccccc2)CC1", "hERG current change (%, negative = inhibition) at 10uM": -78.3},
      {"smiles": "O=C1CS/C(=N\\c2ccccn2)N1C1CCCCC1", "hERG current change (%, negative = inhibition) at 10uM": 13.7},
      {"smiles": "COc1ccc(/C=C/C(=O)Nc2cc(S(=O)(=O)N3CCOCC3)ccc2N2CCCC2)cc1OC", "hERG current change (%, negative = inhibition) at 10uM": -40.3},
      {"smiles": "O=C(CSc1nnc(COc2ccc(Cl)cc2)o1)NC1CC2CCC1C2", "note": "(centres unmarked)", "hERG current change (%, negative = inhibition) at 10uM": 11.5},
      {"smiles": "CCOC(=O)C1CCCN(CC(O)COCc2ccc3c(c2)OCO3)C1", "note": "(centres unmarked)", "hERG current change (%, negative = inhibition) at 10uM": -23.5},
      {"smiles": "CCc1nnc(NC(=O)C2CC(=O)N(c3ccc4c(c3)OCCO4)C2)s1", "note": "(centres unmarked)", "hERG current change (%, negative = inhibition) at 10uM": 4.32},
      {"smiles": "O=C(OCC(=O)c1cccs1)C1=COCCO1", "hERG current change (%, negative = inhibition) at 10uM": 19.7},
      {"smiles": "COc1ccc(CN2CCN(Cc3ccc(Br)cc3)CC2)c(OC)c1OC.O=C(O)C(=O)O", "hERG current change (%, negative = inhibition) at 10uM": -69.7},
      {"smiles": "Cc1ccc(CN2CCCC(C(=O)N3CCCC3)C2)cc1.O=C(O)C(=O)O", "note": "(centres unmarked)", "hERG current change (%, negative = inhibition) at 10uM": -5.83},
      {"smiles": "CC1Nc2ccccc2C(=O)N1NC(=O)c1ccc(Br)cc1", "note": "(centres unmarked)", "hERG current change (%, negative = inhibition) at 10uM": -9.66},
      {"smiles": "CCCn1ncc(CN2CCC(Cc3cccc(F)c3)(C(=O)OCC)CC2)c1C", "hERG current change (%, negative = inhibition) at 10uM": -59.7},
      {"smiles": "COc1ccc(C2C(CN3CCOCC3)C(=O)N2c2ccccc2)cc1", "note": "(centres unmarked)", "hERG current change (%, negative = inhibition) at 10uM": 9.52},
      {"smiles": "C/C(=N/NC(N)=S)c1cc2ccc(O)cc2oc1=O", "hERG current change (%, negative = inhibition) at 10uM": 21.7},
      {"smiles": "CCOC(=O)Nc1nc(-c2ccc(Cl)cc2Cl)cs1", "hERG current change (%, negative = inhibition) at 10uM": 11.7},
      {"smiles": "Cc1nc(NCCCN2CCOCC2)c2oc3ccccc3c2n1.Cl", "hERG current change (%, negative = inhibition) at 10uM": -15.5},
      {"smiles": "CCOC(=O)N1CCN(CCC(=O)Nc2ccc(OC(F)(F)F)cc2)CC1", "hERG current change (%, negative = inhibition) at 10uM": -63.3},
      {"smiles": "CN(CC(=O)Nc1ccc(F)c(F)c1F)C1CCCCC1", "hERG current change (%, negative = inhibition) at 10uM": -52.5},
      {"smiles": "Cc1ccc(C)c(-c2cc(C(=O)NC3CC3)c3ccccc3n2)c1", "hERG current change (%, negative = inhibition) at 10uM": -61.1},
      {"smiles": "NC(=O)C1(N2CCCCC2)CCN(C2CC(=O)N(Cc3cccs3)C2=O)CC1", "note": "(centres unmarked)", "hERG current change (%, negative = inhibition) at 10uM": 6.12},
      {"smiles": "Cc1ccc(C2NC(=S)NC3=C2N2CCC3CC2)cc1", "note": "(centres unmarked)", "hERG current change (%, negative = inhibition) at 10uM": 1.2},
      {"smiles": "Cc1ccc2c(c1)N(C(=O)CCC(=O)NCCCN1CCN(C)CC1)CCO2", "hERG current change (%, negative = inhibition) at 10uM": -5.06},
      {"smiles": "CCCCOc1ccc(NS(=O)(=O)c2ccc(-n3cnnn3)cc2)cc1", "hERG current change (%, negative = inhibition) at 10uM": -3.42},
      {"smiles": "COc1cc(/C=N/NS(=O)(=O)c2ccc3ccccc3c2)ccc1OCCN1CCOCC1", "hERG current change (%, negative = inhibition) at 10uM": -39.5},
      {"smiles": "Cc1csc(SCC(=O)Nc2cccc(S(=O)(=O)N3CCOCC3)c2)n1", "hERG current change (%, negative = inhibition) at 10uM": -6.13},
      {"smiles": "CCOC(=O)C1CCCN(C(c2ccccn2)c2c(C)[nH]c3ccccc23)C1", "note": "(centres unmarked)", "hERG current change (%, negative = inhibition) at 10uM": -54.3},
      {"smiles": "Cc1ccccc1N=C1SCCN1C(=O)CN1C(=O)NC2(CCCC2)C1=O", "hERG current change (%, negative = inhibition) at 10uM": -21.7},
      {"smiles": "COc1ccc([N+](=O)[O-])cc1N(CC(O)CN(C)C)S(=O)(=O)c1ccccc1", "note": "(centres unmarked)", "hERG current change (%, negative = inhibition) at 10uM": 5.54},
      {"smiles": "Cc1cc(C(=O)NCCCN2CCN(c3cc(Cl)ccc3C)CC2)n(-c2ccccc2)n1", "hERG current change (%, negative = inhibition) at 10uM": -89.2},
      {"smiles": "COc1ccc(-c2nc(C)ncc2-c2csc(C)n2)c(O)c1", "hERG current change (%, negative = inhibition) at 10uM": 11},
      {"smiles": "O=C(N1CCCCC1)N1CCN(S(=O)(=O)c2ccccc2)CC1", "hERG current change (%, negative = inhibition) at 10uM": 10.4},
      {"smiles": "COc1ccc(CNC(=S)Nc2ccccc2)cc1", "hERG current change (%, negative = inhibition) at 10uM": 7.34},
      {"smiles": "O=C(O)C1Cc2ccccc2-c2ccccc2C1", "hERG current change (%, negative = inhibition) at 10uM": 20.1},
      {"smiles": "COc1ccc(NC(=O)N2CCC(c3nc4ccccc4[nH]3)CC2)cc1", "hERG current change (%, negative = inhibition) at 10uM": 9.26},
      {"smiles": "O=C(CC12CC3CC(CC(C3)C1)C2)Nc1ccc2c(c1)COC2=O", "hERG current change (%, negative = inhibition) at 10uM": -9.44},
      {"smiles": "Cc1nnc2ccc(-c3cccc(NC(=O)c4ccc(Cl)nc4)c3)nn12", "hERG current change (%, negative = inhibition) at 10uM": -56.7},
      {"smiles": "Cn1c(O)c(/C=C2\\N=c3ccccc3=C2CCNC(=S)NC2CC2)c(=O)n(C)c1=O", "hERG current change (%, negative = inhibition) at 10uM": -44.6},
      {"smiles": "N=c1c2c(-c3ccccc3)c(-c3ccccc3)n(Cc3ccco3)c2ncn1CCO", "hERG current change (%, negative = inhibition) at 10uM": -71},
      {"smiles": "Cn1cnnc1SCCCN1C(=O)c2cccc3cccc(c23)C1=O", "hERG current change (%, negative = inhibition) at 10uM": -30.6}
    ]}
  ]
}
